Compounds without any hit were thinned out: in the full panel of roughly 83,000, 20% have a hit.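 Step 1: grow cells in 96-well plates. Step 2: add test compound at a single concentration. Step 3: incubate 48 h. Step 4: record percent growth.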 Unmarked numbers belong to inactive results. Activity calls are given as the source filed them. The calls were made as follows: active = growth percent below 10; inactive = the rest.

What all share (assay): NCI-60 one-dose screen, 48 h (100 = growth as untreated, 0 = no growth, -100 = all killed)
One test has as its system SK-MEL-2 melanoma. The settings on record: 10 µM unless noted.
The subject of the next test is EKVX NSCLC. The settings on record: 10 µM unless noted.
In another test the test system is SN12C renal. The conditions noted are these: 10 µM unless noted.
In a further test the test system is UO-31 renal. The conditions noted are these: 10 µM unless noted.
The subject of another test is TK-10 renal. The settings on record: 10 µM unless noted.
Another test relates to ACHN renal. The settings on record: 10 µM unless noted.
A further test concerns A498 renal. The conditions noted are these: 10 µM unless noted.
The subject of another test is CCRF-CEM leukemia. The settings on record: 10 µM unless noted.
For a further test, the system named is MOLT-4 leukemia. The settings on record: 10 µM unless noted.
For another test, the system named is SR leukemia. The settings on record: 10 µM unless noted.
The test system of the next test is RPMI-8226 leukemia. The settings on record: 10 µM unless noted.
In the next test the test system is OVCAR-8 ovarian. The conditions noted are these: 10 µM unless noted.
Another test has as its system OVCAR-5 ovarian. The settings on record: 10 µM unless noted.
The subject of another test is OVCAR-4 ovarian. The conditions noted are these: 10 µM.
In a further test the test system is SK-OV-3 ovarian. The settings on record: 10 µM unless noted.
A further test concerns IGROV1 ovarian. The conditions noted are these: 10 µM unless noted.
Another test concerns OVCAR-3 ovarian. The settings on record: 10 µM unless noted.
Another test relates to HS 578T breast. The settings on record: 10 µM unless noted.
In another test the test system is NCI/ADR-RES ovarian. The settings on record: 10 µM unless noted.
The next test concerns CAKI-1 renal. The conditions noted are these: 10 µM unless noted.

With `O=C(NCCCNC(=O)OCc1ccc2c(Br)cc(Br)c(O)c2n1)OCc1ccc2c(Br)cc(Br)c(O)c2n1`, the growth in the test with SK-MEL-2 melanoma was -6.76% (active); in the test with EKVX NSCLC, -5.94% (active); in the test on SN12C renal, -77.4% (active); in the test with UO-31 renal it was -100% (active); in the test on TK-10 renal it was -89% (active); with ACHN renal, -100% (active). Besides, the growth in the test with A498 renal was -2.82% (active); with CCRF-CEM leukemia, 4.23% (active); in the test on MOLT-4 leukemia, 0.977% (active); with SR leukemia, 5.95% (active); in the test with RPMI-8226 leukemia it was -27.3% (active); with OVCAR-8 ovarian, -14.6% (active). For the same compound, the growth is -63% (active) in the test on OVCAR-5 ovarian; -77.6% (active) with OVCAR-4 ovarian; 20.2% with SK-OV-3 ovarian; -87.7% (active) in the test with IGROV1 ovarian; -69.3% (active) with OVCAR-3 ovarian; -19.1% (active) in the test on HS 578T breast. Besides, in the test with NCI/ADR-RES ovarian, the growth was -29% (active).

In the case of `CCOC(=O)c1cnc2ccc(Br)cc2c1Nc1cccc(S(N)(=O)=O)c1`, the growth in the test with SK-MEL-2 melanoma was 109%; with EKVX NSCLC it was 96.2%; in the test on SN12C renal, 97.3%; with UO-31 renal, 81.2%; in the test on TK-10 renal it was 105%; with ACHN renal, 96.2%. Further, the growth with CAKI-1 renal was 74.1%; in the test on CCRF-CEM leukemia it was 102%; in the test on MOLT-4 leukemia, 85.1%; in the test with SR leukemia it was 94.6%; in the test on RPMI-8226 leukemia, 97%; in the test with OVCAR-8 ovarian, 92.8%. Besides, the growth is 93.6% in the test with OVCAR-5 ovarian; 105% with SK-OV-3 ovarian; 99.6% in the test with IGROV1 ovarian; 102% with OVCAR-3 ovarian; 98.5% with HS 578T breast; 97.4% in the test with NCI/ADR-RES ovarian.

Turning to `CC[C@]12C=CCN3CC[C@@]4(c5ccc(OC)cc5N(C)[C@H]4[C@@](O)(C(=O)OC)[C@@H]1OC(=O)CCC(=O)O[C@H]1CC[C@H]4[C@@H]5CCC6=CC(=O)CC[C@@H]6[C@H]5CC[C@]14C)[C@@H]32`, the growth with SK-MEL-2 melanoma was -79.8% [100 µM] (active); in the test on EKVX NSCLC it was 16.1% [100 µM]; in the test on SN12C renal, 7.65% [100 µM] (active); in the test with UO-31 renal, -7.86% [100 µM] (active); with TK-10 renal, 12.4% [100 µM]; in the test on ACHN renal, -0.641% [100 µM] (active). The growth in the test with A498 renal is -15.8% [100 µM] (active); in the test on CCRF-CEM leukemia it was 5.61% [100 µM] (active); in the test with MOLT-4 leukemia, -6.15% [100 µM] (active); in the test on SR leukemia, 10.5% [100 µM]; in the test with RPMI-8226 leukemia it was -22.1% [100 µM] (active); with OVCAR-8 ovarian, 26.4% [100 µM]. For the same compound, the growth with OVCAR-5 ovarian was 23.7% [100 µM]; in the test with SK-OV-3 ovarian, 13.2% [100 µM]; with IGROV1 ovarian, -46.3% [100 µM] (active); in the test on OVCAR-3 ovarian, 8.48% [100 µM] (active); with HS 578T breast, 4.75% [100 µM] (active); in the test on NCI/ADR-RES ovarian, 10.8% [100 µM].

Regarding `C=C(C)[C@@H]1CC[C@]2(C(=O)OC)CC[C@]3(C)[C@H](CC[C@@H]4[C@@]5(C)CC/C(=N\OCCC(=NCCC#N)NOCCC#N)C(C)(C)[C@@H]5CC[C@]43C)[C@@H]12`, the growth in the test with SK-MEL-2 melanoma was 36.2% [100 µM]; with EKVX NSCLC, 53.1% [100 µM]; in the test on SN12C renal, -71.9% [100 µM] (active); in the test with UO-31 renal, 19% [100 µM]; with TK-10 renal, 37.9% [100 µM]; in the test on ACHN renal, 13.9% [100 µM]. Moreover, the growth in the test on CAKI-1 renal is 18.5% [100 µM]; in the test on CCRF-CEM leukemia it was 7.42% [100 µM] (active); in the test with MOLT-4 leukemia, -26.8% [100 µM] (active); with SR leukemia, 1.86% [100 µM] (active); in the test with RPMI-8226 leukemia, 3.28% [100 µM] (active); with OVCAR-8 ovarian, 13.2% [100 µM]. The growth is 50.6% [100 µM] in the test with OVCAR-5 ovarian; 34.6% [100 µM] in the test on SK-OV-3 ovarian; 18.8% [100 µM] with IGROV1 ovarian; -34.5% [100 µM] (active) in the test on OVCAR-3 ovarian; 24.3% [100 µM] with HS 578T breast; 17.1% [100 µM] in the test with NCI/ADR-RES ovarian.

Turning to `Cc1ccc(S(=O)(=O)Nc2ccccc2)cc1N`, the growth with SK-MEL-2 melanoma was 87.4%; in the test with EKVX NSCLC, 116%; in the test with SN12C renal, 91.3%; in the test with UO-31 renal, 81.2%; in the test with TK-10 renal, 121%; with ACHN renal it was 101%. The growth with CAKI-1 renal is 89.5%; in the test on CCRF-CEM leukemia, 110%; in the test with MOLT-4 leukemia, 96.6%; in the test with SR leukemia, 92.2%; in the test on RPMI-8226 leukemia it was 123%; in the test with OVCAR-8 ovarian, 95.4%. In addition, the growth with OVCAR-5 ovarian was 91.3%; with SK-OV-3 ovarian, 104%; in the test on OVCAR-3 ovarian, 95.6%; with NCI/ADR-RES ovarian it was 91%.

On to `COc1ccc2c(c1)C(C)Cc1c(Cl)nc(C)nc1N2C` (centres undefined), for which the growth in the test with SK-MEL-2 melanoma is 37.3%; in the test with EKVX NSCLC it was 34.4%; with SN12C renal, 32.6%; in the test on UO-31 renal it was 50.9%; with TK-10 renal, 44.4%; with ACHN renal, 55.2%. For the same compound, the growth is -5.78% (active) in the test with A498 renal; 14.7% with CCRF-CEM leukemia; 20.3% in the test with MOLT-4 leukemia; 14.6% with SR leukemia; 29.4% in the test with RPMI-8226 leukemia; 24.2% with OVCAR-8 ovarian. Further, the growth with OVCAR-5 ovarian was 56.2%; with OVCAR-4 ovarian, 54.9%; in the test with SK-OV-3 ovarian it was 19.1%; with IGROV1 ovarian it was 55.7%; with OVCAR-3 ovarian, 6.18% (active); in the test with HS 578T breast, 27.3%. Moreover, the growth with NCI/ADR-RES ovarian was 4.74% (active).

For the compound `C=C(C)[C@@H]1CC[C@]2(C(=O)NCCCN)CC[C@]3(C)[C@H](CC[C@@H]4[C@@]5(C)CC[C@H](O)C(C)(C)[C@@H]5CC[C@]43C)[C@@H]12`, the growth in the test with SK-MEL-2 melanoma was -24.2% [100 µM] (active); in the test with EKVX NSCLC, -15.7% [100 µM] (active); with SN12C renal, -34.7% [100 µM] (active); in the test on UO-31 renal, -34.3% [100 µM] (active); in the test on TK-10 renal, -32.2% [100 µM] (active); in the test on ACHN renal, -49.2% [100 µM] (active). The growth in the test with CAKI-1 renal is -54.5% [100 µM] (active); with CCRF-CEM leukemia, 1.39% [100 µM] (active); with MOLT-4 leukemia it was 2.76% [100 µM] (active); in the test with SR leukemia it was 23.7% [100 µM]; in the test on RPMI-8226 leukemia, -6.66% [100 µM] (active); with OVCAR-8 ovarian it was -3.81% [100 µM] (active). For the same compound, the growth with OVCAR-5 ovarian was -47.7% [100 µM] (active); with SK-OV-3 ovarian, -27.2% [100 µM] (active); in the test with IGROV1 ovarian it was -6.94% [100 µM] (active); in the test with OVCAR-3 ovarian, -45.9% [100 µM] (active); with HS 578T breast it was -4.98% [100 µM] (active); in the test on NCI/ADR-RES ovarian, -9.52% [100 µM] (active).

As for `CSc1nc(N)c(N=Nc2ccc(S(=O)(=O)Nc3nnc(C)s3)cc2)c(=O)[nH]1`, the growth in the test on SK-MEL-2 melanoma was 113%; with EKVX NSCLC, 155%; with SN12C renal, 92.1%; in the test on UO-31 renal, 76.9%; in the test with TK-10 renal, 108%; in the test with ACHN renal it was 102%. The growth was 97.7% in the test with A498 renal; 128% in the test on CCRF-CEM leukemia; 106% in the test on MOLT-4 leukemia; 110% with SR leukemia; 132% in the test with RPMI-8226 leukemia; 103% with OVCAR-8 ovarian. The growth with OVCAR-5 ovarian was 113%; in the test with SK-OV-3 ovarian, 96.9%; in the test on IGROV1 ovarian, 126%; in the test on OVCAR-3 ovarian, 106%; in the test on HS 578T breast, 89.4%; with NCI/ADR-RES ovarian it was 113%.

(Values after PubChem BioAssay (NCI).)
